Measurements as given in PubChem BioAssay (NCATS).
Results filed as inconclusive are left out. Unmarked numbers belong to inactive results. The source made the active and inactive calls. Unless noted, calls follow the shape of the dose curve; as a rule, active = well fitted inhibition curve with a large enough effect; inconclusive = small, poorly fitted or top-dose-only effect; inactive = no such curve, though single readings can be large or run the other way.

test: Primary qHTS for small molecule stabilizers of the endoplasmic reticulum resident proteome: Secreted ER Calcium Modulated Protein (SERCaMP) assay (AID 1508630); details: SH-SY5Y GLuc-SERCaMP (Gaussia luciferase released on ER calcium loss) secretion, thapsigargin, luminescence; series mostly up to 38.4 µM; activity change, negative = inhibition: at the top concentration; also: % is scaled to controls: 0 for no effect and ±100 for the full control effect
Procedure, shortened: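 GLuc-SERCaMP-expressing SH-SY5Y cells, pretreated 16 h with compound, are challenged with thapsigargin to empty ER calcium stores; after 4 h, coelenterazine is added directly to the medium and luminescence is imaged.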

First: O=C(OCCN1CCOCC1)c1cccnc1Nc1cccc(C(F)(F)F)c1
Second: OCCOCCN1CCN(C(c2ccccc2)c2ccc(Cl)cc2)CC1 (configuration not stated)
The “activity change, negative = inhibition” value of the first is higher: 1.64% for the first, -14.3% for the second.

First: Cc1oc(-c2ccccc2)nc1CCC(=O)c1ccc(CC2SC(=O)NC2=O)cc1 (configuration not stated)
Second: COc1ccc([C@@H]2Sc3ccccc3NC(=O)[C@@H]2O)cc1
The “activity change, negative = inhibition” value of the first is lower: 3.56% for the first, 55.8% for the second.

First: O=C(O)Cc1ccccc1Oc1ccc(Cl)cc1Cl
Second: Clc1ccc2c(c1)Nc1ccccc1S2
The “activity change, negative = inhibition” value of the first is lower: -27.7% for the first, -17.6% for the second.

Compared with `O=C1NCCN1CCN1CCC(c2cn(-c3ccc(F)cc3)c3ccc(Cl)cc23)CC1`, `CN1CC(=O)N2[C@H](c3ccc4c(c3)OCO4)c3[nH]c4ccccc4c3C[C@@H]2C1=O` is higher in “activity change, negative = inhibition” value: 10.1% for the first, 29.5% for the second.

Going from `CC(=O)/C=C/C=C1/C2CCC(C2)C1(C)C` (configuration not stated) to `CC(=O)[C@@]1(O)CC[C@H]2[C@@H]3C[C@H](C)C4=CC(=O)CC[C@]4(C)[C@H]3CC[C@@]21C`, the “activity change, negative = inhibition” value rises from 3.39% to 14.7%.

Compared with `CCCc1ccc(OCC(=O)N2CCN(C(=O)COc3ccc(CCC)cc3OC)CC2)c(OC)c1`, `CCNC(=O)NCCCOc1cccc(CN2CCCCC2)c1` is lower in “activity change, negative = inhibition” value: 42.7% for the first, 19.8% for the second.

Compared with `O=C(OCC(COC(=O)c1cccnc1)(COC(=O)c1cccnc1)COC(=O)c1cccnc1)c1cccnc1`, `Cc1ccc(C(=O)Oc2ccc(C(O)CNC(C)(C)C)cc2OC(=O)c2ccc(C)cc2)cc1` (configuration not stated) is lower in “activity change, negative = inhibition” value: 54.3% for the first, 26.7% for the second.

First: CC(Oc1c(Cl)cccc1Cl)C1=NCCN1 (configuration not stated)
Second: Cc1onc(-c2c(Cl)cccc2Cl)c1C(=O)Cl
The “activity change, negative = inhibition” value of the first is higher: -16.1% for the first, -28.3% for the second.

Compared with `CCCCC(CC)CNC(=O)CC(C)OC(=O)CCC(=O)O` (configuration not stated), `O=C(O)CCC(=O)OC[C@@H](NC(=O)C(Cl)Cl)[C@H](O)c1ccc([N+](=O)[O-])cc1` is lower in “activity change, negative = inhibition” value: 8.44% for the first, -19.5% for the second.

Compared with `CCCCCCCCCCCCCCCC[N+](C)(C)Cc1ccccc1`, `CCOC(=O)C(=O)CCc1ccccc1` is lower in “activity change, negative = inhibition” value: -6.4% for the first, -13.1% for the second.

Compared with `OC1(c2ccc(Cl)cc2)CCNCC1`, `O=c1[nH]sc2cc(Cl)ccc12` is higher in “activity change, negative = inhibition” value: -31.4% for the first, 122% for the second.

First: Cc1cccc(N(C)C(=S)Oc2ccc3c(c2)CCC3)c1
Second: CN(C(=O)C(Cl)Cl)c1ccc(OC(=O)c2ccco2)cc1
The “activity change, negative = inhibition” value of the first is higher: 3.1% for the first, -2.19% for the second.

Going from `COC(=O)/C=C(/C)N` to `COc1c(C)c2c(c(O)c1C/C=C(\C)CCC(=O)OCCN1CCOCC1)C(=O)OC2`, the “activity change, negative = inhibition” value rises from -16.8% to 7.4%.

First: Nc1c(I)cc(I)c(C(=O)N(CCC(=O)O)c2ccccc2)c1I
Second: O=S(=O)(O)c1ccc2nc(-c3ccccc3)[nH]c2c1
The “activity change, negative = inhibition” value of the first is higher: 26% for the first, -25.8% for the second.

First: CCCC(=O)O[C@]1(C(=O)CCl)[C@@H](C)C[C@H]2[C@@H]3CCC4=CC(=O)C=C[C@]4(C)[C@@]3(F)C(=O)C[C@@]21C
Second: CCCCC(=O)OCC(=O)[C@H]1[C@H](C)C[C@H]2[C@@H]3C[C@H](F)C4=CC(=O)C=C[C@]4(C)[C@@]3(F)[C@@H](O)C[C@@]21C
The “activity change, negative = inhibition” value of the first is lower: -15.1% for the first, 26.5% for the second.

First: C[C@H]1C[C@@H]2[C@H]([C@@H](O)C[C@@]3(C)[C@H]2CC[C@]3(O)C(=O)CO)[C@@]2(C)C=CC(=O)C=C12
Second: CC(C)C(=O)Nc1cccc(C2CN3CCSC3=N2)c1 (configuration not stated)
The “activity change, negative = inhibition” value of the first is higher: 20.4% for the first, 14% for the second.

Compared with `OC(CCCN1CCCCC1)(c1ccccc1)c1ccccc1`, `CC[C@@]1(O)C(=O)OCc2c1cc1n(c2=O)Cc2c-1nc1ccccc1c2/C=N/OC(C)(C)C` is higher in “activity change, negative = inhibition” value: -26.6% for the first, 203% for the second.

For `COc1ccc2c(c1)c(CC(=O)OC/C=C(\C)CC/C=C(\C)CCC=C(C)C)c(C)n2C(=O)c1ccc(Cl)cc1`, the “activity change, negative = inhibition” value was 10.8%.

For `Nc1c[n+](N2CCOCC2)no1`, the Potency was “inactive”.
With `CCCCCCCCCCCCCCCC[n+]1ccccc1` the Potency was “inactive”.

test: A High-Content qHTS Against Drug Library for the Identification of Small Molecules that Inhibit DYT1 Early Onset Primary Dystonia-Associated Cell Pathology (AID 1645839; calls by dose curve; also: potency is read from the fitted curve at half-maximal effect); details: HEK293 Flp-In EGFP-delE TorsinA, punctate imaging, 48 h; series mostly up to 46.1 µM; % pathology change, negative = correction: at the top concentration
Procedure, shortened: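 In this high-content image screen, delE TorsinA mislocalization in inducible Flp-In 293 cells is scored as %pathology, with cell count serving as the counterscreen. Compound exposure lasts 48 h under tetracycline induction in reduced-serum medium.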

Compared with `Nc1c[n+](N2CCOCC2)no1`, `COc1c(C)c2c(c(O)c1C/C=C(\C)CCC(=O)OCCN1CCOCC1)C(=O)OC2` is higher in “% pathology change, negative = correction” value (“% pathology change” for short): -13.5% for the first, -1.97% for the second.

Going from `O=C(O)Cc1ccccc1Oc1ccc(Cl)cc1Cl` to `Clc1ccc2c(c1)Nc1ccccc1S2`, the “% pathology change” value rises from 12.7% to 17.9%.

Compared with `CC(=O)/C=C/C=C1/C2CCC(C2)C1(C)C` (configuration not stated), `CC(=O)[C@@]1(O)CC[C@H]2[C@@H]3C[C@H](C)C4=CC(=O)CC[C@]4(C)[C@H]3CC[C@@]21C` is higher in “% pathology change” value: 5.02% for the first, 14.1% for the second.

Going from `O=C(OCC(COC(=O)c1cccnc1)(COC(=O)c1cccnc1)COC(=O)c1cccnc1)c1cccnc1` to `CN(C(=O)C(Cl)Cl)c1ccc(OC(=O)c2ccco2)cc1`, the “% pathology change” value falls from 17.9% to -17.2%.

Going from `CC(Oc1c(Cl)cccc1Cl)C1=NCCN1` (configuration not stated) to `Cc1onc(-c2c(Cl)cccc2Cl)c1C(=O)Cl`, the “% pathology change” value falls from 2.57% to 0.764%.

Compared with `CN1CC(=O)N2[C@H](c3ccc4c(c3)OCO4)c3[nH]c4ccccc4c3C[C@@H]2C1=O`, `COc1ccc([C@@H]2Sc3ccccc3NC(=O)[C@@H]2O)cc1` is lower in “% pathology change” value: 3.05% for the first, -30.5% for the second.

Going from `CCCCC(CC)CNC(=O)CC(C)OC(=O)CCC(=O)O` (configuration not stated) to `O=C(O)CCC(=O)OC[C@@H](NC(=O)C(Cl)Cl)[C@H](O)c1ccc([N+](=O)[O-])cc1`, the “% pathology change” value falls from 8.13% to 1.17%.

Going from `OC1(c2ccc(Cl)cc2)CCNCC1` to `O=c1[nH]sc2cc(Cl)ccc12`, the “% pathology change” value rises from -10.1% to 0.0712%.

Compared with `Cc1cccc(N(C)C(=S)Oc2ccc3c(c2)CCC3)c1`, `O=S(=O)(O)c1ccc2nc(-c3ccccc3)[nH]c2c1` is higher in “% pathology change” value: 2.16% for the first, 16.5% for the second.

First: COC(=O)/C=C(/C)N
Second: COc1ccc2c(c1)c(CC(=O)OC/C=C(\C)CC/C=C(\C)CCC=C(C)C)c(C)n2C(=O)c1ccc(Cl)cc1
The “% pathology change” value of the first is higher: 7.97% for the first, 4.9% for the second.

Compared with `Nc1c(I)cc(I)c(C(=O)N(CCC(=O)O)c2ccccc2)c1I`, `OC(CCCN1CCCCC1)(c1ccccc1)c1ccccc1` is higher in “% pathology change” value: -5.05% for the first, 2.57% for the second.

First: CCCC(=O)O[C@]1(C(=O)CCl)[C@@H](C)C[C@H]2[C@@H]3CCC4=CC(=O)C=C[C@]4(C)[C@@]3(F)C(=O)C[C@@]21C
Second: CCCCC(=O)OCC(=O)[C@H]1[C@H](C)C[C@H]2[C@@H]3C[C@H](F)C4=CC(=O)C=C[C@]4(C)[C@@]3(F)[C@@H](O)C[C@@]21C
The “% pathology change” value of the first is higher: 10.7% for the first, -0.741% for the second.

First: C[C@H]1C[C@@H]2[C@H]([C@@H](O)C[C@@]3(C)[C@H]2CC[C@]3(O)C(=O)CO)[C@@]2(C)C=CC(=O)C=C12
Second: CC(C)C(=O)Nc1cccc(C2CN3CCSC3=N2)c1 (configuration not stated)
The “% pathology change” value of the first is higher: 0.402% for the first, -12.6% for the second.

With `CCNC(=O)NCCCOc1cccc(CN2CCCCC2)c1` the “% pathology change” value was 2.76%.

With `O=C1NCCN1CCN1CCC(c2cn(-c3ccc(F)cc3)c3ccc(Cl)cc23)CC1` the Potency was 11.2 µM (active).
With `CCCc1ccc(OCC(=O)N2CCN(C(=O)COc3ccc(CCC)cc3OC)CC2)c(OC)c1` the Potency was 11.2 µM (active).
For `CCCCCCCCCCCCCCCC[N+](C)(C)Cc1ccccc1`, the Potency was 22.4 µM (active).
